The source of these data is PubChem BioAssay (NCI).

This is part of a sample that, as a whole, favours compounds with a hit. Of some 83,000 tested, about 20% had one in any assay.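 Testing used 96-well plates and a 48-hour single-concentration exposure. Example: -40 means 40% of the starting cells died.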 A number with no mark means an inactive call. The source made the active and inactive calls. The calls were made as follows: active = growth percent below 10; inactive = the rest.

Test systems include NCI-H23 lung; NCI-H226 lung; NCI-H322M lung; HOP-62 NSCLC; NCI-H460 lung; HOP-92 NSCLC; NCI-H522 lung; A549/ATCC NSCLC; 786-0 renal; COLO 205 colon.
What all share (experiment): NCI-60 one-dose screen, 48 h (100 = growth as untreated, 0 = no growth, -100 = all killed)
Holding throughout (conditions): 10 µM unless noted

In the case of `O=S1(=O)OC(c2ccc(O)c(Cl)c2)(c2ccc(O)c(Cl)c2)c2ccccc21`, the growth in the assay on NCI-H23 lung is 97.8%; in the assay with NCI-H226 lung, 93.9%; with NCI-H322M lung it was 107%; in the assay on HOP-62 NSCLC it was 99.5%; with NCI-H460 lung it was 101%; in the assay on HOP-92 NSCLC, 60.6%. Also, the growth in the assay with NCI-H522 lung is 93.4%; in the assay on A549/ATCC NSCLC, 99.1%; in the assay with 786-0 renal, 110%; in the assay with COLO 205 colon, 103%.

Consider `O=C(Cc1ccccc1)Nc1nnc(NC2CCN(c3nnc(NC(=O)Cc4ccccc4)s3)CC2)s1`, for which the growth in the assay on NCI-H23 lung was 96.1%; with NCI-H226 lung it was 98.7%; in the assay with NCI-H322M lung, 35.3%; in the assay on HOP-62 NSCLC, 75.9%; in the assay on NCI-H460 lung it was 93.3%; with HOP-92 NSCLC it was 94.5%. The growth with NCI-H522 lung is 72.5%; with A549/ATCC NSCLC it was 34.4%; with 786-0 renal, 89%; in the assay with COLO 205 colon, 90.1%.

As for `C=CC(=O)Nc1cc2c(Nc3ccc(F)c(Cl)c3)ncnc2cc1C#CC(C)(C)N1CCN(C)CC1`, the growth is -88.9% (active) with NCI-H23 lung; -97.4% (active) in the assay with NCI-H226 lung; -86% (active) with NCI-H322M lung; -88.3% (active) in the assay with HOP-62 NSCLC; -77% (active) in the assay on NCI-H460 lung; -91.3% (active) in the assay on HOP-92 NSCLC. The growth was -73.7% (active) with NCI-H522 lung, -82% (active) in the assay on A549/ATCC NSCLC, -96.3% (active) in the assay on 786-0 renal and -71.7% (active) in the assay on COLO 205 colon.

Consider `CNS(=O)(=O)Nc1nccc(Cc2c(C)c3ccc(Oc4ncccn4)cc3oc2=O)c1F`, for which the growth was 24.1% in the assay with NCI-H23 lung; 58% with NCI-H226 lung; 33.3% in the assay on NCI-H322M lung; 42.8% in the assay with HOP-62 NSCLC; 61.3% with NCI-H460 lung; -4.71% (active) with HOP-92 NSCLC. In addition, the growth in the assay on NCI-H522 lung is 52%; in the assay with A549/ATCC NSCLC, 38.3%; with 786-0 renal, 68%; with COLO 205 colon it was 8.97% (active).

Consider `COC(=O)N[C@@H](C)CNc1nccc(-c2cn(C(C)C)nc2-c2cc(Cl)cc(NS(C)(=O)=O)c2F)n1`, for which the growth in the assay with NCI-H23 lung was 59.2%; in the assay with NCI-H226 lung, 94.9%; in the assay on NCI-H322M lung, 78.7%; in the assay with HOP-62 NSCLC, 72.7%; in the assay on NCI-H460 lung it was 91.2%; with HOP-92 NSCLC, 49.7%. Further, the growth in the assay on NCI-H522 lung was 44.2%; with A549/ATCC NSCLC, 53.4%; in the assay with 786-0 renal, 48.6%; in the assay with COLO 205 colon it was 4.94% (active).

For the compound `O=c1[nH]ccc2c(S(=O)(=O)N3CCCNCC3)cccc12`, the growth in the assay with NCI-H23 lung is 78.5%; in the assay with NCI-H226 lung, 81.7%; in the assay on NCI-H322M lung, 29.6%; with HOP-62 NSCLC, 68.8%; in the assay with NCI-H460 lung, 95.3%; in the assay with HOP-92 NSCLC, 30%. Besides, the growth is 17.3% with NCI-H522 lung, 81.3% with A549/ATCC NSCLC, 54% with 786-0 renal and 112% in the assay with COLO 205 colon.

In the case of `COCCOc1cnc2ccn([C@H](C)c3nnc4c(F)cc(-c5cnn(C)c5)cn34)c(=O)c2c1`, the growth with NCI-H23 lung is 51.1%; in the assay on NCI-H226 lung it was 68.8%; in the assay with NCI-H322M lung, 59.2%; with HOP-62 NSCLC, 89.2%; in the assay with NCI-H460 lung, 75.6%; with HOP-92 NSCLC, 85.3%. For the same compound, the growth was 87.7% with NCI-H522 lung, 65.7% in the assay with A549/ATCC NSCLC, 108% in the assay on 786-0 renal and 106% in the assay with COLO 205 colon.

As to `CCOc1cc2ncc(C#N)c(Nc3ccc(OCc4ccccn4)c(Cl)c3)c2cc1NC(=O)/C=C/CN(C)C`, the growth in the assay on NCI-H23 lung was 39.9%; with NCI-H226 lung it was 47.2%; in the assay with NCI-H322M lung, 0.942% (active); in the assay with HOP-62 NSCLC, 38.6%; in the assay on NCI-H460 lung, -62.2% (active); in the assay on HOP-92 NSCLC it was 39.3%. Moreover, the growth with NCI-H522 lung was 6.98% (active); in the assay on A549/ATCC NSCLC, 22.3%; in the assay with 786-0 renal, -74.7% (active); in the assay on COLO 205 colon, 27.4%.

Regarding `C[C@@H](C[C@H](CCO)c1cc(C(F)(F)F)cc(C(F)(F)F)c1)c1ccc2ccccc2c1`, the growth is 85.3% in the assay with NCI-H23 lung; 91.1% in the assay with NCI-H226 lung; 99.1% in the assay on NCI-H322M lung; 85.6% in the assay with HOP-62 NSCLC; 106% in the assay with NCI-H460 lung; 96.5% in the assay with HOP-92 NSCLC. The growth in the assay with NCI-H522 lung was 76.7%; in the assay with A549/ATCC NSCLC, 87.7%; in the assay with 786-0 renal, 87.5%; in the assay with COLO 205 colon, 97%.

In the case of `COc1cc2nccc(Oc3ccc(NC(=O)Nc4cc(C)on4)c(Cl)c3)c2cc1OC`, the growth in the assay on NCI-H23 lung is 28.8%; in the assay on NCI-H226 lung, 23.1%; in the assay on NCI-H322M lung, 32.9%; in the assay on HOP-62 NSCLC, 18.4%; in the assay on NCI-H460 lung, 14.5%; with HOP-92 NSCLC, -55.9% (active). Further, the growth was 11.1% in the assay with NCI-H522 lung, 4.95% (active) with A549/ATCC NSCLC, 16.1% in the assay on 786-0 renal and -25.4% (active) in the assay on COLO 205 colon.

`O=[N+]([O-])c1cc(Br)cc2c1[nH]c1ccc(Br)cc12`: the growth was 58% with NCI-H23 lung; 53.9% with NCI-H226 lung; 58% with NCI-H322M lung; 39.2% in the assay on HOP-62 NSCLC; 73.5% in the assay on NCI-H460 lung; 44.2% in the assay on HOP-92 NSCLC. Besides, the growth was 63.5% with NCI-H522 lung, 52.3% in the assay with A549/ATCC NSCLC, 44.3% in the assay on 786-0 renal and 52.1% with COLO 205 colon.

In the case of `CN(C)C/C=C/C(=O)Nc1cc2c(Nc3ccc(F)c(Cl)c3)ncnc2cc1O[C@H]1CCOC1`, the growth in the assay on NCI-H23 lung is -11.7% (active); with NCI-H226 lung, -7.37% (active); in the assay on NCI-H322M lung it was -16.4% (active); with HOP-62 NSCLC, -10.8% (active); in the assay with NCI-H460 lung, 4.3% (active); with HOP-92 NSCLC it was -11.5% (active). Besides, the growth in the assay with NCI-H522 lung is -55.6% (active); with A549/ATCC NSCLC, 3.14% (active); in the assay with 786-0 renal it was 8.66% (active); in the assay with COLO 205 colon, -65.1% (active).

Regarding `Cc1nn(-c2ccccc2)c2c1N=c1s/c(=C\c3cn(-c4ccccc4)nc3-c3ccc(Cl)cc3)c(=O)n1C(C)N2` (stereo not given), the growth in the assay on NCI-H23 lung was 79.4%; with NCI-H226 lung it was 93.2%; in the assay with NCI-H322M lung, 113%; with HOP-62 NSCLC it was 102%; in the assay with NCI-H460 lung it was 93%; in the assay on HOP-92 NSCLC, 66.7%. In addition, the growth in the assay on NCI-H522 lung is 10.2%; in the assay with A549/ATCC NSCLC it was 87.8%; in the assay with 786-0 renal, 77.1%; in the assay with COLO 205 colon, 99.2%.
